Screening data deposited in PubChem by several laboratories.
Shown are actives, neighbours in structure and some others; about 3.8% of the full set was active somewhere.
Yp Topo-I inh: Yersinia pestis topoisomerase I inhibitors, primary screen, biochemical, cleavage product accumulation, plate reader, single point | DNA topoisomerase I (Yersinia pestis CO92) | Y. pestis Topo-I cleavage product accumulation | activity, % at 10 µM | 360,000 compounds, 0.064% hits; in the data active = activity above about 50%, passing the limit was not always enough
PrP 5UTR inh: inhibition of PrP 5' UTR reporter expression; cell-based PrP 5' UTR mRNA reporter, plate reader; inhibition, % (no concentration beside the values); 340,000 compounds, 0.35% hits; AID 488862, 2010; in the data active = inhibition above about 52%; also: 0 = median of the neutral control wells
FBA Mtb inh: Mtb FBA enzyme inhibitors, primary screen, biochemical, fluorescence, strain H37Rv; Fructose-bisphosphate aldolase (Mycobacterium tuberculosis (strain ATCC 25618 / H37Rv)), …; inhibition, % at 1 µM; purified M. tuberculosis FBA, fluorescence read-out; AID 588726, 2011; 360,000 compounds, 2.3% hits; in the data active = inhibition above about 27%;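 also: 0% = vehicle and 100% = reference inhibitor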
Target sequence (P9WQA3 whole entry, looked up): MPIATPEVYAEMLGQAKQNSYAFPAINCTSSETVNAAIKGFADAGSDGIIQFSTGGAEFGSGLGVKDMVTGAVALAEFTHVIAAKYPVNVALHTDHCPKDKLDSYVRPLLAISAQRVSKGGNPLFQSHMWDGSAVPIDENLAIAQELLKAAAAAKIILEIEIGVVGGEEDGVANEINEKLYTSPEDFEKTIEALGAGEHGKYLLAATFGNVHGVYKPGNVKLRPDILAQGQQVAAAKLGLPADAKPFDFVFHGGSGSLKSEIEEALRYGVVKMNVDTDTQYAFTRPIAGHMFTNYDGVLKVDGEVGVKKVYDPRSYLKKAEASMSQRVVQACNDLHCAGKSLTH
GDH-TPI counter: GDH-TPI coupling enzyme inhibitors, primary screen, artefact control for M. tuberculosis FBA inhibitor project, biochemical, absorbance, full deck; GDH-TPI coupled enzyme counterscreen, NADH absorbance; inhibition, % at 4.8 µM; 360,000 compounds, 1.2% hits; AID 588335, 2011; in the data active = inhibition above about 30%;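 also: 0% = DMSO wells and 100% = wells lacking the enzyme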
PrPC TRFRET: inhibitors of human cell surface prion protein PrPC, primary screen, cell-based, TR-FRET; AID 720596, 2013; Major prion protein (Homo sapiens), P04156; 370,000 compounds, 0.43% hits; inhibition, % at 13.8 µM; TR-FRET read-out; in the data active = inhibition above about 24%; also: 0% = median of the test wells and 100% = reference compound wells
Mtb hypoxia rep: PubChem AID 1159583; M. tuberculosis hypoxia-regulated fluorescent reporter, fluorescence; 300,000 compounds, 0.1% hits; fluorescence inhibition, % (concentration not given with the values); in the data active = fluorescence inhibition mostly above about 23%, no sharp cut-off; inactive = mostly below about 17%
An asterisk follows results filed as active; . = no result given; + = active, no number.

SMILES	Yp Topo-I inh	PrP 5UTR inh	FBA Mtb inh	GDH-TPI counter	PrPC TRFRET	Mtb hypoxia rep
COc1ccc(CCNC(=O)C2CC2)cc1	3.3	-10.0	-21.2	8.3	1.3	9.7
CCCn1nnc(NC(=S)NC(=O)c2ccccc2OC)n1	-4.4	-19.1	1.9	-11.0	-5.0	32.9*
Cc1cc(=O)[nH]c(NN=Cc2c(C)oc3ccccc23)n1	.	.	.	.	.	3.7
Cc1c(C)c2ccc(OCC(=O)N3CCC(C(=O)O)(c4ccccc4)CC3)cc2oc1=O	7.6	-10.9	140.5*	13.7	-0.8	.
Cc1ccsc1/C=N/NC(=O)c1nnn(-c2nonc2N)c1-c1ccccc1	-3.0	3.1	-1.4	38.2*	-3.0	.
COc1cccc(-c2c(C(=O)N/N=C/c3ccco3)nnn2-c2nonc2N)c1	3.4	-13.5	-0.6	33.0*	-7.6	.
CCC(=O)Nc1c(C#N)c2nc3ccccc3nc2n1C1CCCCC1	-1.1	8.8	11.0	-10.1	1.4	-3.6
O=C(NC1CCN(Cc2ccc(F)cc2)CC1)c1ccccc1	5.1	-18.0	2.4	0.0	-9.7	12.8
O=C(/C=C/c1ccc(S(=O)(=O)N2CCOCC2)cc1)NCCc1ccc(C(F)(F)F)cc1	17.7	-26.9	-0.8	9.8	-4.6	24.5*
Cc1nc(Nc2ccc(C(=O)O)cc2)sc1-c1ccccc1	-2.1	-47.9	-1.7	37.5*	-7.8	-11.0
Cc1ccc(Cn2c(=N)c(C(=O)NCCN3CCOCC3)cc3c(=O)n4ccccc4nc32)cc1	14.2	-1.8	19.5	7.6	-34.2	14.1
CON=C(N)c1ccc([N+](=O)[O-])cc1	.	.	.	.	.	11.4
c1ccc2c(c1)NC1(CCCCC1)n1c-2nc2ccccc21	-5.0	-51.7	152.9*	12.5	0.9	5.3
N#Cc1nc(-c2ccccc2Cl)oc1NCc1ccco1	5.5	-16.8	8.9	9.0	6.3	-0.1
COC(=O)C=Cc1cc(F)ccc1S(=O)(=O)NC(C)(C)C	.	.	.	.	.	4.7
CSc1ccc(C=NNC(=O)CNc2ccc(C)cc2)cc1	.	.	.	.	.	-0.5
CC(C)(C)C1COC(=O)C(NC(=O)OCC2c3ccccc3-c3ccccc32)CC=CCC(CC(=O)NC(CO)Cc2ccccc2)C(=O)N1 (stereo unspecified)	.	.	.	.	.	10.9
COC(=O)C1=C(c2ccc(OC(F)(F)F)cc2)CC2CCC1N2C(=O)N1CCCCC1 (stereo unspecified)	.	.	.	.	.	4.5
C(=NNc1nc(-c2ccccc2)cs1)c1ccco1	.	.	.	.	.	5.8
Cc1ccc(C=Nc2ccccc2C(N)=O)o1	-6.3	-6.8	7.6	6.9	-4.7	8.7
CCOC(=O)c1cc2c(=O)n3cccc(C)c3nc2n(CCOC)c1=NC(C)=O	-5.5	-19.6	+	1.5	-6.7	-0.7
O=C(Cn1cc(C(F)(F)F)ccc1=O)NN=Cc1ccc(O)cc1	.	.	.	.	.	5.1
COc1ccc(C2CC(c3cccc(F)c3)=NN2c2ccc(S(N)(=O)=O)cc2)cc1 (stereo unspecified)	33.7	-6.9	+	24.0	7.4	1.8
Cc1cccn2c(=O)c3cc(C(=O)NCCN4CCOCC4)n(C)c3nc12	14.6	-2.0	121.3*	9.1	-6.1	5.4
NS(=O)(=O)c1ccc(N2N=C(c3ccccc3)CC2c2ccc(F)cc2)cc1 (stereo unspecified)	18.3	-29.2	+	9.4	-1.8	-11.0
SMILES	Yp Topo-I inh	PrP 5UTR inh	FBA Mtb inh	GDH-TPI counter	PrPC TRFRET	Mtb hypoxia rep
Cc1ccc(OC(=O)CCC(=O)Oc2ccc(C)cc2C)c(C)c1	60.1*	-0.8	-1.1	-1.3	-6.5	8.3
COc1ccc(C2CC(=O)C=C(c3cccc(CO)c3)C2)cc1OC (stereo unspecified)	.	.	.	.	.	3.8
Cc1cc(-c2ccc(N3CCOCC3)cc2)nc2ccccc12	7.3	-62.3	16.9	25.9	4.3	4.2
COC(=O)c1ccc(COc2ccccc2C=C(C#N)C(=O)NC(C)C)cc1	.	.	.	.	.	5.3
NC(N)=NN=Cc1cccc([N+](=O)[O-])c1O	.	.	.	.	.	7.4
O=C(N/N=C/c1ccc[nH]1)c1ccccc1[N+](=O)[O-]	-1.2	-19.4	0.8	12.8	-7.1	.
CCOc1ccc(-c2nc(C#N)c(NCc3ccc4c(c3)OCO4)o2)cc1	20.2	-6.9	26.0	4.3	3.8	7.6
CCOc1cccc(-c2c(C(=O)N/N=C(\C)c3cccs3)nnn2-c2nonc2N)c1	-13.9	-5.4	-2.1	10.9	-0.5	.
Cc1ccc(C(=O)N/N=C\c2ccc[nH]2)cc1[N+](=O)[O-]	3.6	-27.6	1.3	48.0*	0.7	.
CC1Oc2ccccc2C=C1/C=C1/SC(N2CCOCC2)=NC1=O (stereo unspecified)	17.0	-37.9	2.0	17.6	5.0	8.4
Cc1cc(C)c2c(n1)nn1c(NCCN3CCOCC3)cc(C)nc21	4.9	0.1	+	10.1	0.7	18.2
COc1cccc(N/C(=N\C(=S)Nc2ccc(C)cc2C)Nc2nc(C)cc(C)n2)c1	.	.	.	.	.	6.4
CCCN(CCC)C(=O)c1cc2c(=O)[nH]c3ccc(C)cc3c2s1	22.9	-11.0	4.8	3.5	0.9	16.8
COCCNC(=O)/C(C#N)=C1\N=C(NC(=O)c2ccco2)c2ccccc21	-9.7	.	3.2	45.1*	-31.0	.
N#Cc1nc(-c2ccc(Cl)cc2)oc1NCc1ccco1	8.7	-60.4	174.8*	7.1	13.2	.
Cc1ccc(N(C(=O)c2snc(C(N)=O)c2N)C(C(=O)NCC2CCCO2)c2ccc(C)o2)c(C)c1 (stereo unspecified)	15.2	-18.7	23.0	4.4	-5.6	17.9
COc1ccc2oc(=O)c(C(C)=NNc3ccccc3)cc2c1	.	.	.	.	.	10.3
N#Cc1c(N)n(-c2ccc(C(=O)O)cc2)c2nc3ccccc3nc12	-5.4	-150.8	+	20.2	-17.8	.
CCOC(=O)c1sc(NC(=S)NC(=O)c2ccco2)nc1C	-0.5	-8.5	0.5	34.6*	7.6	-2.5
O=C(/C=C/c1ccccc1Cl)Nc1ccc2c(c1)C(=O)NC2=O	-10.8	-1.0	12.1	37.0*	-9.2	6.6
CCc1ccc(OCC(=O)NN=C(C)c2ccc(OC(F)F)cc2)cc1	.	.	.	.	.	13.9
CCOC(=O)c1cc(NC(=O)c2ccccc2)c(=O)oc1-c1ccccc1	-1.7	-7.6	1.6	33.3*	3.0	0.2
